Reference: PubChem BioAssay (EPA / NIEHS)
The source made the active and inactive calls. How the source made its calls: active means hit-call score of the fitted dose curve at least 0.9, where 1 is the maximum; inactive means score below 0.9.

Assays:
[1] = ATG_E_Box_CIS: Attagene CIS-FACTORIAL HepG2 Assay for human Enhancer Box (E-box) (AID 2282936); settings: HepG2 E-box cis-reporter transcription, actives raise or lower the signal
Summary of the method: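 Fluorescent reporter fragments separated by capillary electrophoresis gave the signal; mRNA came from HepG2 cells transfected with cis-element reporters and treated 24 h. Curves fitted bidirectionally relative to DMSO controls.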

[2] = ATG_M_61_CIS: Attagene CIS-FACTORIAL HepG2 Assay for M61 Transcription Factor (Internal Marker) (AID 2282937); settings: HepG2 Attagene CIS-FACTORIAL M61 internal marker reporter; actives raise or lower the signal
Summary of the method: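 Cells were transfected with reporter units under cis-regulatory promoters, treated with chemicals for 24 h, then lysed for RNA. Reporter transcripts were quantified by RT-PCR and capillary electrophoresis, and activity was fitted bidirectionally against DMSO.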

[3] = ATG_EGR_CIS: Attagene CIS-FACTORIAL HepG2 Assay for human Early Growth Response 1 (EGR1) (AID 2282938); settings: HepG2 Attagene CIS-FACTORIAL EGR reporter mRNA; actives raise or lower the signal
Summary of the method: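 Endogenous TF activity in HepG2 liver cells was gauged through cis-promoter reporter constructs transiently transfected. After 24 h dosing, reporter mRNA was quantified by RT-PCR and capillary electrophoresis, and curves fitted in both directions versus DMSO.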

[4] = ATG_M_19_CIS: Attagene CIS-FACTORIAL HepG2 Assay for M19 Transcription Factor (Internal Marker) (AID 2282939); settings: HepG2 Attagene CIS-FACTORIAL M19 internal marker reporter; actives raise or lower the signal
Summary of the method: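 Readout: fluorescent reporter-transcript fragments by capillary electrophoresis after RT-PCR. Human HepG2 liver cells carried transfected MRTU constructs reporting endogenous transcription-factor activity; exposure 24 h. Gain or loss of signal fitted relative to DMSO.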

[5] = ATG_ERE_CIS: Attagene CIS-FACTORIAL HepG2 Assay for Estrogen Response Element (ERE) (AID 2282940); settings: HepG2 ERE cis-reporter, Attagene RNA transcript; actives raise or lower the signal
Summary of the method: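 Readout: reporter mRNA induction by RT-PCR, FAM-labelled primer extension, HpaI digestion and capillary electrophoresis, 24 h after dosing transfected HepG2 cells. Endogenous transcription factors act on cis-element-regulated reporters. Gain or loss fitted against DMSO.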

[6] = ATG_Ets_CIS: Attagene CIS-FACTORIAL HepG2 Assay for human Erythroblast Transformation Specific (ETS) (AID 2282941); settings: HepG2 ETS cis-reporter transcription, actives raise or lower the signal
Summary of the method: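 Endogenous transcription factor activity read as reporter mRNA via RT-PCR and capillary electrophoresis, with gain or loss fitted bidirectionally against DMSO. Human HepG2 liver cells, transiently transfected CIS reporter constructs, 24 h exposure.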

[7] = molecular target: Hepatocyte nuclear factor 3-beta (Homo sapiens) (UniProt Q9Y261); test: ATG_FoxA2_CIS: Attagene CIS-FACTORIAL HepG2 Assay for human Forkhead box A2 (FOXA2) (AID 2282942); settings: HepG2 cis-reporter transcription factor activity, 24 h; actives raise or lower the signal
Summary of the method: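 Endogenous transcription factor activity was read in HepG2 cells carrying transiently transfected cis-promoter reporter units. After 24 h dosing, reporter mRNA was quantified by RT-PCR and capillary electrophoresis, and values fitted bidirectionally versus DMSO.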

[8] = ATG_FoxO_CIS: Attagene CIS-FACTORIAL HepG2 Assay for human Forkhead box O (FoxO) (AID 2282943); settings: HepG2 Attagene cis-reporter, FoxO element, mRNA; actives raise or lower the signal
Summary of the method: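 Endogenous transcription factor activity read from multiplexed cis-promoter reporter transcripts in transiently transfected HepG2, 24 h after dosing. Reporter RNA measured via RT-PCR plus capillary electrophoresis of FAM-labeled products; gain or loss relative to DMSO.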

[9] = ATG_GATA_CIS: Attagene CIS-FACTORIAL HepG2 Assay for human GATA Binding Protein (AID 2282944); settings: HepG2 GATA cis-element reporter, Attagene multiplex mRNA; actives raise or lower the signal
Summary of the method: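 Read-out: fluorescent reporter mRNA fragments resolved by capillary electrophoresis after RT-PCR. Human liver HepG2 cells carried transiently transfected cis-regulated reporter constructs; chemicals incubated 24 h; gain or loss of signal fitted relative to DMSO.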

[10] = ATG_GLI_CIS: Attagene CIS-FACTORIAL HepG2 Assay for human Zinc Finger Protein GLI1 (AID 2282945); settings: HepG2, Attagene cis-factorial reporter mRNA, GLI element; actives raise or lower the signal
Summary of the method: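 Bidirectional curve fits relative to DMSO, using reporter mRNA levels from RT-PCR plus capillary electrophoresis. Cells were HepG2 transiently carrying cis-regulated reporter constructs, harvested 24 h after dosing.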

Chain of Hepatocyte nuclear factor 3-beta (Homo sapiens) (Q9Y261 whole entry, looked up): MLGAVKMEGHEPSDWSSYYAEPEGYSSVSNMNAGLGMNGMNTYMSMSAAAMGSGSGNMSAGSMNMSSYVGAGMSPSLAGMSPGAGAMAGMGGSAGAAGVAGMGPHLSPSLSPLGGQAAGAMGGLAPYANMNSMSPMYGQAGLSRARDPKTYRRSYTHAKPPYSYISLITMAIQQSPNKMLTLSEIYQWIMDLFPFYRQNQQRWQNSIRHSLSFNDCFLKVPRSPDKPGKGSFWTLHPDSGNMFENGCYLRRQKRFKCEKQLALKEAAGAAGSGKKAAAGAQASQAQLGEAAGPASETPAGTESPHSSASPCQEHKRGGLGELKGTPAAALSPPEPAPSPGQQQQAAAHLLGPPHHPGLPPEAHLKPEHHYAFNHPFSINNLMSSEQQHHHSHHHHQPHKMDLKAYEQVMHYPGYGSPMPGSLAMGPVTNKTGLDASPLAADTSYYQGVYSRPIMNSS

SMILES	outcome [1]	outcome [2]	outcome [3]	outcome [4]	outcome [5]	outcome [6]	outcome [7]	outcome [8]	outcome [9]	outcome [10]	AC50 [1]	AC50 [3]	AC50 [7]	AC50 [10]	AC50 [8]	AC50 [5]
CCCCCCCC/C=C\CCCCCCCC(=O)OCCO	inactive	inactive	inactive	inactive	inactive	inactive	inactive	inactive	inactive	inactive	–	–	–	–	–	–
CCOCC(=O)O	inactive	inactive	inactive	inactive	inactive	inactive	inactive	inactive	inactive	inactive	–	–	–	–	–	–
C1CN(SSN2CCOCC2)CCO1	inactive	inactive	inactive	inactive	inactive	inactive	inactive	inactive	inactive	inactive	–	–	–	–	–	–
C=CC(=O)OCC(Br)CBr (stereo not given)	–	inactive	–	inactive	inactive	inactive	–	inactive	inactive	inactive	72.9 µM (active)	52.8 µM (active)	131 µM (active)	–	–	–
c1cc(N(CC2CO2)CC2CO2)ccc1OCC1CO1 (stereo not given)	inactive	inactive	–	inactive	inactive	inactive	inactive	inactive	inactive	–	–	38.7 µM (active)	–	140 µM (active)	–	–
CNC(=S)N(C)C	inactive	inactive	inactive	inactive	inactive	inactive	inactive	inactive	inactive	inactive	–	–	–	–	–	–
CCCCC(CC)COCC1CO1 (stereo not given)	inactive	inactive	inactive	inactive	inactive	inactive	inactive	inactive	inactive	inactive	–	–	–	–	–	–
CCCCNc1ccc(NCCCC)c2c1C(=O)c1ccccc1C2=O	inactive	inactive	inactive	inactive	inactive	inactive	inactive	inactive	inactive	inactive	–	–	–	–	–	–
CC1(C)O[C@@H]2C[C@H]3[C@@H]4C[C@H](F)C5=CC(=O)CC[C@]5(C)[C@H]4[C@@H](O)C[C@]3(C)[C@]2(C(=O)CO)O1	inactive	inactive	inactive	inactive	inactive	inactive	inactive	inactive	inactive	inactive	–	–	–	–	–	–
CC(C)CCCC(C)CC=O (stereo not given)	inactive	inactive	inactive	inactive	inactive	inactive	inactive	inactive	inactive	inactive	–	–	–	–	–	–
O=S(=O)(O)c1ccccc1C=Cc1ccc(-c2ccc(C=Cc3ccccc3S(=O)(=O)O)cc2)cc1	–	inactive	inactive	inactive	inactive	inactive	inactive	inactive	inactive	inactive	40.6 µM (active)	–	–	–	–	–
CCCOCCOCCOCCO	inactive	inactive	inactive	inactive	inactive	inactive	inactive	inactive	inactive	inactive	–	–	–	–	–	–
CCCC(C)CCC(C)=O (stereo not given)	inactive	inactive	inactive	inactive	inactive	inactive	inactive	inactive	inactive	inactive	–	–	–	–	–	–
CN(C)c1ccc(N=Nc2ccccc2C(=O)O)cc1	–	inactive	–	inactive	inactive	inactive	inactive	–	inactive	inactive	15.6 µM (active)	47.4 µM (active)	–	–	66.9 µM (active)	–
CC=CC(F)(F)C(F)(F)C(F)(F)F	inactive	inactive	inactive	inactive	inactive	inactive	inactive	inactive	inactive	inactive	–	–	–	–	–	–
C=CC(=O)NC(C)(C)CS(=O)(=O)O	inactive	inactive	inactive	inactive	inactive	inactive	inactive	inactive	inactive	inactive	–	–	–	–	–	–
S=C(NC1CCCCC1)NC1CCCCC1	inactive	inactive	inactive	inactive	inactive	inactive	inactive	inactive	inactive	inactive	–	–	–	–	–	–
O=C(Oc1ccccc1)c1ccc2ccccc2c1O	–	inactive	–	inactive	–	inactive	inactive	inactive	inactive	inactive	37.2 µM (active)	48.7 µM (active)	–	–	–	31.2 µM (active)
COC(=O)c1ccccc1OC	inactive	inactive	inactive	inactive	inactive	inactive	inactive	inactive	inactive	inactive	–	–	–	–	–	–
O=C(Cl)c1cc(C(=O)Cl)cc(C(=O)Cl)c1	–	inactive	inactive	inactive	inactive	inactive	inactive	inactive	inactive	inactive	138 µM (active)	–	–	–	–	–
CCCCCC/C=C\CCCCCCCC(=O)O	inactive	inactive	inactive	inactive	inactive	inactive	inactive	inactive	inactive	inactive	–	–	–	–	–	–
O=c1c2ccccc2nnn1CCl	inactive	inactive	inactive	inactive	inactive	inactive	inactive	inactive	inactive	inactive	–	–	–	–	–	–
O=C1CCC(=O)N1Cl	inactive	inactive	inactive	inactive	inactive	inactive	inactive	inactive	inactive	inactive	–	–	–	–	–	–
Cc1cccc(N(C)C(=S)Oc2ccc3ccccc3c2)c1	inactive	inactive	inactive	inactive	–	inactive	inactive	inactive	inactive	inactive	–	–	–	–	–	25.3 µM (active)
NC(=O)c1ccccc1O	inactive	inactive	inactive	inactive	inactive	inactive	inactive	inactive	inactive	inactive	–	–	–	–	–	–
